Max response and outcome data for 36 compounds are collected here from PubChem BioAssay (NCATS).

The structures appear in SMILES notation. Several values for one entry are separate records, joined by “and”; a condition that tells them apart may be missing. Equal values may be shown once. Records with an inconclusive call do not appear. A number with no mark means an inactive call. Activity calls are given as the source filed them. Calls come from the whole dose curve; as a rule, active = well fitted inhibition curve with a large enough effect; inconclusive = small, poorly fitted or top-dose-only effect; inactive = flat fitted curve, though single readings scatter.
% is set by controls: 0 for no effect and ±100 for the full control effect.

The subject of the experiment is KB-3-1. As to the kind of experiment: Cytotoxic Profiling of Annotated Libraries Using Quantitative High-Throughput Screening (AID 1296008). Note: nearly all actives have a fitted effect of over 60% in size. As to conditions: Five cell lines viability, CellTiter-Glo ATP luminescence, 48-72 h; max response: active compounds read low. From the text:
Cell-based phenotypic screening is a commonly used approach to discover biological pathways, novel drug targets, chemical probes and high-quality hit-to-lead molecules. Many hits identified from high-throughput screening campaign are ruled out through a series of follow-up potency, selectivity/specificity, and cytotoxicity assays. Prioritization of molecules with little or no cytotoxicity for a more in-depth downstream evaluation influence the future direction of projects, so cytotoxicity profiling of the screening libraries at early stage is essential for increasing the likelihood of candidate success. […] For the annotated library, we also examined the primary targets and mechanistic pathways regularly associated with cell death. To our knowledge, this is the first study to use high-throughput screening to profile large libraries for cytotoxicity assessment in both normal and cancer cell lines. In summary, the results generated here constitutes a valuable resource for the scientific community and provides insight on identifying cytotoxic compounds with particular mechanisms of action, and prioritizing compounds with suitable cytotoxicity profile for further evaluation.
A pintool (Kalypsys) was used to transfer 23 nL of compound solution to the 1536-well assay plates. After 48 or 72 hr incubation at 37 degree Celsius, 5% CO2 and 95% humidity, 2.5 uL of CellTiter-Glo (Promega) was dispensed into each well using a dispenser (Aspect Automation, St. Paul, MN) with solenoid valves (Lee Valves, Westbrook CT). Plates were left at room temperature for 10 min before imaging the ATP-coupled luminescence using a ViewLux microplate imager (PerkinElmer, Waltham, MA).
(In general: ATP-based viability assays read luminescence as a measure of living cells.)
For `CCN(CCO)CCCC(C)Nc1ccnc2cc(Cl)ccc12` (stereo not given), the max response was -5.86% and 9.19% and -2.52%. On the same count and under the same terms, under `CC1(C)C(=O)N(CCN2CCC(C(=O)c3ccc(F)cc3)CC2)c2ccccc21` stands 2.39%. The same measure, in the same setting: under `CCN(CC)CCOc1ccc(Cc2ccccc2)cc1` stands -7.39% and -3.92%. Same read-out and setting: under `CC1Cc2ccccc2N1NC(=O)c1ccc(Cl)c(S(N)(=O)=O)c1` (stereo not given) stands -19.1% and -17.8% and -4.71%. Consider `Cc1ccc(Nc2nccc(N(C)c3ccc4c(C)n(C)nc4c3)n2)cc1S(N)(=O)=O`, for which the max response is -14.3% and -5.07% and -20.5%. Still for that read-out and setting: under `CC(=O)NC[C@H]1CN(c2ccc(N3CCOCC3)c(F)c2)C(=O)O1` stands -15.9% and -9.99% and -3.52%. The same measure, in the same setting: under `CCOC(=O)C1=C(O)C(=O)N(Cc2ccccc2)C1` stands 3.01%. Same read-out and setting: under `Cc1c(OCC(F)(F)F)ccnc1CS(=O)c1nc2ccccc2[nH]1` (stereo not given) stands -13.1% and -5.17%; under `O=C(O)c1cn(-c2ccc(F)cc2)c2cc(N3CCNCC3)c(F)cc2c1=O`, 14.5% and 6.97%. In the case of `CCOC(=O)C(C)Oc1cccc2c(=O)n(CC(=O)Nc3ccc4c(c3)OCCO4)ccc12` (stereo not given), the compound was classed as inactive. With `Nc1ccn([C@@H]2O[C@H](CO)[C@@H](O)C2O)c(=O)n1` (stereo not given in full), the max response is 21.2% and the compound was classed as inactive. For `CS(=O)(=O)OCCCCOS(C)(=O)=O`, the max response was 2.33% and 4.33%. Same read-out and setting: under `Cc1cc(C2CCCCC2)n(O)c(=O)c1` stands -16.3%; under `Cc1nc(-c2ccc(OCC(C)C)c(C#N)c2)sc1C(=O)O`, 3.2%. The same measure, in the same setting: under `O=c1oc2cc(O)ccc2s1` stands -11.2% and -4.56%.

With `O=C(NCCO[N+](=O)[O-])c1cccnc1`, the result was inactive. Take `O=C(O)c1cccnc1Nc1cccc(C(F)(F)F)c1`: the max response was 5.86% and -3.77%.

Take `O=C1c2ccccc2-c2n[nH]c3cccc1c23`: the max response was -0.484%. As to `CCCCC(CC)COC(=O)C(C#N)=C(c1ccccc1)c1ccccc1` (stereo not given), the compound was called inactive.

Consider `O=C1c2c(O)cc(O)cc2OC(c2ccc(O)c(O)c2)C1O` (stereo not given), for which the compound was classed as inactive. Take `NCCCCNCCCN`: the max response was 1.33%. For the compound `CC1(C)CCC(C)(C)c2cc(NC(=O)c3ccc(C(=O)O)cc3)ccc21`, the max response was 33.6%.

Consider `CCOC(=O)c1c(C)n(C)c2ccc(O)cc12`, for which the max response is -7.66% and 1.23%. Same read-out and setting: under `CC(C)c1nc(CN(C)C(=O)N[C@H](C(=O)N[C@@H](Cc2ccccc2)C[C@H](O)[C@H](Cc2ccccc2)NC(=O)OCc2cncs2)C(C)C)cs1` stands -5.85% and -8.86% and 1.74%; under `COc1c(O)cc2c(c1O)[C@@H]1O[C@H](CO)[C@@H](O)[C@H](O)[C@H]1OC2=O`, 6.75% and -4.18% and 5.95%; under `NC(=NCc1ccccc1)NC(=O)c1nc(Cl)c(N)nc1N`, -6.74%. Same read-out and setting: under `COC(=O)C1=C(C)NC(C)=C(C(=O)OCCCN2CCC(c3ccccc3)(c3ccccc3)CC2)C1c1cccc([N+](=O)[O-])c1` (stereo not given) stands 0.505%. Same read-out and setting: under `O=C(c1ccccc1)c1ccc2n1CCC2C(=O)O` (stereo not given) stands 1.88% and -12.7% and 3.64%; under `C[C@@H](N)C1CCC(C(=O)Nc2ccncc2)CC1` (stereo not given in full), -5.62%. Consider `CN(c1nccc(=O)[nH]1)C1CCN(c2nc3ccccc3n2Cc2ccc(F)cc2)CC1`, for which the max response was 1.53% and the result was inactive. Consider `Cc1cc(O)c2c(c1)C(=O)c1cc(O)cc(O)c1C2=O`, for which the max response is -3.32%. The same measure, in the same setting: under `COc1cc2nc(N3CCN(C(=O)C4CCCO4)CC3)nc(N)c2cc1OC` (stereo not given) stands -10.1% and 5.78%; under `CNC[C@@H](O)[C@@H](O)[C@H](O)[C@H](O)CO`, 5.74%. For the compound `CCC(C)(Oc1ccc(C2(c3ccc(OC(C)(CC)C(=O)O)cc3)CCCCC2)cc1)C(=O)O` (stereo not given), the max response is -0.0453% and 5.37%; the result was inactive.

In the case of `CC1=C(C(=O)O)N2C(=O)[C@@H](NC(=O)[C@H](N)C3=CCC=CC3)[C@H]2SC1`, the call was inactive and the max response was -3.32%. Take `O=C(CS(=O)Cc1ccco1)NCC=CCOc1cc(CN2CCCCC2)ccn1` (stereo not given): the max response is 2.68%.
